# Test results published in PubChem BioAssay (EPA / NIEHS).
# Activity calls are given as the source filed them. How the source made its calls: active means hit-call score of the fitted dose curve at least 0.9, where 1 is the maximum; inactive means score below 0.9.
# Columns and labels:
# Conditions in all cases: mRNA level, 48 h; actives raise or lower the signal
# [1] = read-out: Cytochrome P450 4A22 (Homo sapiens) (UniProt Q5TCH4); experiment: LTEA_HepaRG_CYP4A22: Life Technologies and Expression Analysis (LTEA) Assay for Cytochrome P450 4A22 (CYP4A22) using HepaRG (AID 2283495)
# Method in brief: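 Gene expression measured by qRT-PCR against three housekeeping genes (ACTB, GAPDH, POLR2A), with gain or loss fitted relative to 0.5% DMSO vehicle. HepaRG cultures received 48 h chemical treatment, top concentration 100 uM, half-log steps, duplicate wells.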
# [2] = read-out: Cytochrome P450 7A1 (Homo sapiens) (UniProt P22680); experiment: LTEA_HepaRG_CYP7A1: Life Technologies and Expression Analysis (LTEA) Assay for Cytochrome P450 7A1 (CYP7A1) using HepaRG (AID 2283496)
# Method in brief: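 Using 0.5% DMSO as vehicle and baseline, chemicals were tested in duplicate over an 8-point range from 100 uM on HepaRG cells for 48 h; qRT-PCR signals were normalised to ACTB, GAPDH and POLR2A.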
# [3] = read-out: Glutathione S-Transferase (GSTA2), GSTA2 (gene 2939); experiment: LTEA_HepaRG_GSTA2: Life Technologies and Expression Analysis (LTEA) Assay for Glutathione S-Transferase (GSTA2) using HepaRG (AID 2283497)
# Method in brief: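 qRT-PCR readout of GSTA2 transcript, normalized to three housekeeping genes, fitted bidirectionally against 0.5% DMSO baseline. Differentiated HepaRG cells received compound for 48 h at 8 concentrations (top 100 uM, half-log steps).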
# [4] = read-out: Glutamate-cysteine ligase catalytic (GCLC), GCLC (gene 2729); experiment: LTEA_HepaRG_GCLC: Life Technologies and Expression Analysis (LTEA) Assay for Glutamate-cysteine ligase catalytic (GCLC) using HepaRG (AID 2283498)
# Method in brief: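 HepaRG, 48 h exposure, 8-pt half-log series from 100 uM, 0.5% DMSO vehicle; TaqMan qRT-PCR for GCLC mRNA, housekeeping-normalized; bidirectional curve fit vs DMSO baseline.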
# [5] = read-out: growth arrest and DNA damage 45 (GADD45G), GADD45G (gene 10912); experiment: LTEA_HepaRG_GADD45G: Life Technologies and Expression Analysis (LTEA) Assay for growth arrest and DNA damage 45 (GADD45G) using HepaRG (AID 2283499)
# Method in brief: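 GADD45G transcript level by qRT-PCR (housekeeping-normalized: ACTB, GAPDH, POLR2A) after 48 h chemical treatment of a single HepaRG lot in serum-free induction medium; eight-point half-log series up to 100 uM in 0.5% DMSO, duplicates, up- or down-regulation scored.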
# [6] = read-out: Glutamate-cysteine ligase regulatory (GCLM), GCLM (gene 2730); experiment: LTEA_HepaRG_GCLM: Life Technologies and Expression Analysis (LTEA) Assay for Glutamate-cysteine ligase regulatory (GCLM) using HepaRG (AID 2283500)
# Method in brief: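 In this multiplexed HepaRG gene-expression assay, GCLM mRNA change after 48 h treatment (8 concentrations, max 100 uM) was scored against DMSO by bidirectional curve fitting.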
# [7] = read-out: Glutathione S-transferase M3 (GSTM3), GSTM3 (gene 2947); experiment: LTEA_HepaRG_GSTM3: Life Technologies and Expression Analysis (LTEA) Assay for Glutathione S-transferase M3 (GSTM3) using HepaRG (AID 2283501)
# Method in brief: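 GSTM3 transcript levels came from Fluidigm TaqMan qRT-PCR normalized to three housekeeping genes, fitted in both directions against DMSO. HepaRG cultures received chemicals for 48 h in serum-free induction medium (0.5% DMSO), 8 half-log concentrations up to 100 uM, duplicate.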
# [8] = read-out: Heat shock 70 kDa protein 1 (HSPA1A), gene 3303; experiment: LTEA_HepaRG_HSPA1A: Life Technologies and Expression Analysis (LTEA) Assay for Heat shock 70 kDa protein 1 (HSPA1A) using HepaRG (AID 2283502)
# Method in brief: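 An oxidative-stress marker readout: HepaRG cells treated 48 h in duplicate with an eight-point series (highest 100 uM) had HSPA1A mRNA quantified by TaqMan qRT-PCR. Activity was fitted in both directions using 0.5% DMSO as baseline.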
# [9] = read-out: Hypoxia-inducible factor 1-alpha (Homo sapiens) (UniProt Q16665); experiment: LTEA_HepaRG_HIF1A: Life Technologies and Expression Analysis (LTEA) Assay for Hypoxia-inducible factor 1 (HIF1A) Trancription factor using HepaRG (AID 2283503)
# Method in brief: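 Gain- or loss-of-signal HIF1A mRNA changes are fitted against a DMSO baseline. HepaRG cultures receive eight concentrations, highest 100 uM, for 48 h in serum-free induction medium with 0.5% DMSO.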
# [10] = read-out: 3-Hydroxy-3-Methylglutaryl-CoA Synthase 2 (HMGCS2), HMGCS2 (gene 3158); experiment: LTEA_HepaRG_HMGCS2: Life Technologies and Expression Analysis (LTEA) Assay for 3-Hydroxy-3-Methylglutaryl-CoA Synthase 2 (HMGCS2) using HepaRG (AID 2283504)
# Method in brief: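 Readout is HMGCS2 transcript by qRT-PCR, housekeeping-normalised (ACTB/GAPDH/POLR2A) and fitted bidirectionally against 0.5% DMSO. Differentiated HepaRG cells received chemicals 48 h, duplicate wells, eight half-log concentrations topping at 100 uM.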
# HGF (gene 3082) = experiment: LTEA_HepaRG_HGF: Life Technologies and Expression Analysis (LTEA) Assay for Hepatocyte Growth Facto (HGF) using HepaRG (AID 2283505)
# Method in brief: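 HGF transcript was quantified by TaqMan qRT-PCR against three housekeeping genes after 48 h treatment of HepaRG cells. Exposure ran in duplicate over eight half-log steps topping at 100 uM in 0.5% DMSO vehicle.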
# [11] = read-out: Insulin Like Growth Factor 1 (IGF1), IGF1 (gene 3479); experiment: LTEA_HepaRG_IGF1: Life Technologies and Expression Analysis (LTEA) Assay for Insulin Like Growth Factor 1 (IGF1) using HepaRG (AID 2283506)
# Method in brief: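 Endpoint: IGF1 mRNA change by qRT-PCR, housekeeping-normalized, fitted bidirectionally relative to 0.5% DMSO vehicle. Human HepaRG cells were treated 48 h in serum-free induction medium, eight half-log concentrations topping at 100 uM.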
# [12] = read-out: Intercellular Adhesion Molecule 1 (ICAM1), ICAM1 (gene 3383); experiment: LTEA_HepaRG_ICAM1: Life Technologies and Expression Analysis (LTEA) Assay for Intercellular Adhesion Molecule 1 (ICAM1) using HepaRG (AID 2283507)
# Method in brief: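 ICAM1 transcript levels measured by qRT-PCR, normalized to three housekeeping genes (ACTB, GAPDH, POLR2A), after 48 h chemical exposure of HepaRG cells. Duplicate eight-point half-log series from 100 uM in 0.5% DMSO; gain or loss fitted against vehicle.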
# [13] = read-out: Insulin-like growth factor-binding protein 1 (IGFBP1), IGFBP1 (gene 3484); experiment: LTEA_HepaRG_IGFBP1: Life Technologies and Expression Analysis (LTEA) Assay for Insulin-like growth factor-binding protein 1 (IGFBP1) using HepaRG (AID 2283508)
# Method in brief: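 Read-out is qRT-PCR transcript level normalized to three housekeeping genes, fitted in both directions against 0.5% DMSO. Differentiated HepaRG cells received eight half-log concentrations (top 100 uM) in duplicate for 48 h in serum-free induction medium.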
# [14] = read-out: Interleukin 6 (IL6), IL6 (gene 3569); experiment: LTEA_HepaRG_IL6: Life Technologies and Expression Analysis (LTEA) Assay for Interleukin 6 (IL6) using HepaRG (AID 2283509)
# Method in brief: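 qRT-PCR read-out of IL6 transcript, normalized to three housekeeping genes, after 48 h chemical exposure of HepaRG cells; 8-point half-log series, top 100 uM, 0.5% DMSO vehicle. Bidirectional curve fitting against DMSO baseline.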
# [15] = read-out: Interleukin 6 Receptor (IL6R), IL6R (gene 3570); experiment: LTEA_HepaRG_IL6R: Life Technologies and Expression Analysis (LTEA) Assay for Interleukin 6 Receptor (IL6R) using HepaRG (AID 2283510);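 on AC50: differentiated human HepaRG liver cells in serum-free induction medium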
# Method in brief: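 In this HepaRG screen, test chemicals act on cells for 48 h at up to 100 uM (eight half-log points, duplicate wells). IL6R expression is quantified by qRT-PCR after normalization to ACTB, GAPDH and POLR2A, with DMSO as baseline.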
# [16] = read-out: Potassium channel subfamily K member 1 (KCNK1), KCNK1 (gene 3775); experiment: LTEA_HepaRG_KCNK1: Life Technologies and Expression Analysis (LTEA) Assay for Potassium channel subfamily K member 1 (KCNK1) using HepaRG (AID 2283511)
# Method in brief: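 HepaRG, 48 h exposure, 8-pt half-log series top 100 uM, 0.5% DMSO vehicle, duplicates. Readout: KCNK1 transcript by qRT-PCR (Fluidigm array), housekeeping-normalized; bidirectional curve fit relative to DMSO baseline.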
# [17] = read-out: Keratin 19 (KRT19), KRT19 (gene 3880); experiment: LTEA_HepaRG_KRT19: Life Technologies and Expression Analysis (LTEA) Assay for Keratin 19 (KRT19) using HepaRG (AID 2283512)
# Method in brief: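 KRT19 transcript measured by TaqMan qRT-PCR, referenced to three housekeeping genes, after HepaRG cells received test chemicals for 48 h. Eight half-log concentrations, top 100 uM, 0.5% DMSO vehicle; increases and decreases both fitted.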
# [18] = read-out: JUN Transcription Factor, JUN (gene 3725); experiment: LTEA_HepaRG_JUN: Life Technologies and Expression Analysis (LTEA) Assay for JUN Transcription Factor using HepaRG (AID 2283513)
# Method in brief: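 Gene-expression endpoint: JUN mRNA (qRT-PCR, normalized to three reference genes) in HepaRG cultures treated 48 h with chemicals, duplicate wells, 100 uM maximum with half-log dilutions; bidirectional fitting relative to 0.5% DMSO.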
# [19] = read-out: Lipase C (LIPC), LIPC (gene 3990); experiment: LTEA_HepaRG_LIPC: Life Technologies and Expression Analysis (LTEA) Assay for Lipase C (LIPC) using HepaRG (AID 2283514)
# Method in brief: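 HepaRG, 48 h exposure, 8-pt half-log series from 100 uM in 0.5% DMSO, duplicates. Readout: LIPC mRNA by Fluidigm qRT-PCR, housekeeping-normalized (ACTB/GAPDH/POLR2A). Gain or loss fitted bidirectionally against DMSO baseline.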
# Hypoxia-inducible factor 1-alpha (Homo sapiens), sequence (Q16665 whole entry, looked up): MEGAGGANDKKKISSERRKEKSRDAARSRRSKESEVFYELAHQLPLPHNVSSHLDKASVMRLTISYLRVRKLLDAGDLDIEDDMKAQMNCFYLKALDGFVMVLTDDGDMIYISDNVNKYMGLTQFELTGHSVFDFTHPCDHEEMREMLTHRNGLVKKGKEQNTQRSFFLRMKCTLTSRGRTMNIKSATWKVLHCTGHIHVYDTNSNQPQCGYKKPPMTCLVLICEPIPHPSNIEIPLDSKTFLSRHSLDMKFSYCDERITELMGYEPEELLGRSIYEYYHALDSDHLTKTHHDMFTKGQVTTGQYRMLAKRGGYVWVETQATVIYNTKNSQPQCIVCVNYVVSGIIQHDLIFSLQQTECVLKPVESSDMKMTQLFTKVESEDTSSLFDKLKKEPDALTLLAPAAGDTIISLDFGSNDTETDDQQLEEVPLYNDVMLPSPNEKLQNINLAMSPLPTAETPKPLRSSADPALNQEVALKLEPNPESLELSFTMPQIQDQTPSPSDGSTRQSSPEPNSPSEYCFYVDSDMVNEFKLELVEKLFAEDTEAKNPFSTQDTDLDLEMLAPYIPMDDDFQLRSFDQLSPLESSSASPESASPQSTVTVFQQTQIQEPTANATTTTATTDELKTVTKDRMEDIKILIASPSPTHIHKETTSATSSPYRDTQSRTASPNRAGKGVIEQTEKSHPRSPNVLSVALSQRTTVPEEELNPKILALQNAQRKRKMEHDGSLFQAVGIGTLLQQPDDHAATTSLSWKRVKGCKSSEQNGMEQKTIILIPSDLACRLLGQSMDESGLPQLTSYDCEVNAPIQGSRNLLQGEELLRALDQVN
smiles,measurement,setting,value
CC(C)(O)c1ccc(CNC(=O)c2cccnc2Oc2ccc3nonc3c2)cc1,outcome,[1],inactive
same,outcome,[2],inactive
same,outcome,[3],inactive
same,outcome,[4],inactive
same,outcome,[5],inactive
same,outcome,[6],inactive
same,outcome,[7],inactive
same,outcome,[8],inactive
same,outcome,[9],inactive
same,outcome,[10],inactive
same,outcome,HGF (gene 3082),inactive
same,AC50,[11],22.7 µM (active)
same,outcome,[12],inactive
same,outcome,[13],inactive
same,outcome,[14],inactive
same,outcome,[15],inactive
same,outcome,[16],inactive
same,outcome,[17],inactive
same,outcome,[18],inactive
same,outcome,[19],inactive
COc1cc(C(=O)NC2CCN(C)CC2)ccc1Nc1ncc2c(n1)N(C1CCCC1)CC(F)(F)C(=O)N2C,AC50,[1],3.23 µM (active)
same,AC50,[2],8.23 µM (active)
same,AC50,[3],12 µM (active)
same,AC50,[4],21.3 µM (active)
same,AC50,[5],85.6 µM (active)
same,outcome,[6],inactive
same,AC50,[7],3.73 µM (active)
same,AC50,[8],31.7 µM (active)
same,outcome,[9],inactive
same,AC50,[10],10.5 µM (active)
same,outcome,HGF (gene 3082),inactive
same,AC50,[11],3.45 µM (active)
same,AC50,[12],83.7 µM (active)
same,AC50,[13],23.3 µM (active)
same,AC50,[14],25.2 µM (active)
same,AC50,[15],86.4 µM (active)
same,outcome,[16],inactive
same,AC50,[17],12.3 µM (active)
same,AC50,[18],25.9 µM (active)
same,AC50,[19],4.65 µM (active)
Cc1ccc2oc(CN(Cc3ccccc3)C(=O)Nc3c(F)cc(F)cc3F)c(-c3ccc(Cl)cc3)c2c1,AC50,[1],44.2 µM (active)
same,AC50,[2],5.31 µM (active)
same,AC50,[3],44.2 µM (active)
same,outcome,[4],inactive
same,AC50,[5],77.2 µM (active)
same,AC50,[6],44.2 µM (active)
same,outcome,[7],inactive
same,outcome,[8],inactive
same,outcome,[9],inactive
same,AC50,[10],44.2 µM (active)
same,outcome,HGF (gene 3082),inactive
same,AC50,[11],30.2 µM (active)
same,outcome,[12],inactive
same,AC50,[13],70.8 µM (active)
same,outcome,[14],inactive
same,outcome,[15],inactive
same,outcome,[16],inactive
same,outcome,[17],inactive
same,outcome,[18],inactive
same,AC50,[19],44.2 µM (active)
